# Where “and” joins values, the source holds several entries; their conditions need not be identical. Equal values may be shown once. About 2,000 (36%) of roughly 5,500 compounds were called active. Not shown: some 18% with an inconclusive outcome. The list shows a part of the results. Values without a mark were called inactive. Cut-off read from the data, not from the text of the source: active = normalized growth mostly below about 0.91 (no sharp cut-off); inconclusive = no clear call, values can overlap the other calls; inactive = mostly above about 0.92.
# Experiment: chemical genetic growth profiling, strain panel (AID 1159580);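 note: tested at 20 µM; growth read once vehicle control cultures reached saturation at 30 °C; 1 = growth at the plate median or of vehicle wells; lower values mean less growth of the strain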
# Conditions: S. cerevisiae deletion strains, growth OD
smiles,measurement,setting,value
COC(=O)c1c(C)c2c(c(C)c1O)OC(=O)c1c(C)c(Cl)c(O)c(Cl)c1O2,normalized growth,"locus YAL021C, strain ccr4, active compounds read low",0.943
same,normalized growth,"locus YAL026C, strain drs2, active compounds read low",0.951
same,normalized growth,"locus YAL030W, strain snc1, active compounds read low",0.969
same,normalized growth,"locus YBL061C, strain skt5, active compounds read low",0.968
same,normalized growth,"locus YBR009C, strain hhf1, active compounds read low",0.935
same,normalized growth,"locus YBR021W, strain FUR4, active compounds read low",0.962
same,normalized growth,"locus YBR023C, strain chs3, active compounds read low",0.959
same,normalized growth,"locus YBR171W, strain sec66, active compounds read low",0.975
same,normalized growth,"locus YBR229C, strain ROT2, active compounds read low",0.985
same,normalized growth,"locus YBR231C, strain swc5, active compounds read low",0.976
same,normalized growth,"locus YBR279W, strain paf1, active compounds read low",0.944
same,normalized growth,"locus YCL011C, strain gbp2, active compounds read low",0.96
same,normalized growth,"locus YCL016C, strain dcc1, active compounds read low",0.967
same,normalized growth,"locus YCL029C, strain bik1, active compounds read low",1.03
same,normalized growth,"locus YCL069W, strain vba3, active compounds read low",0.944
same,normalized growth,"locus YCR088W, strain abp1, active compounds read low",0.96
same,normalized growth,"locus YDL005C, strain med2, active compounds read low",0.947
same,normalized growth,"locus YDL035C, strain GPR1, active compounds read low",0.894
same,normalized growth,"locus YDL040C, strain nat1, active compounds read low",0.943
same,normalized growth,"locus YDL074C, strain BRE1, active compounds read low",0.926
same,normalized growth,"locus YDL101C, strain DUN1, active compounds read low",0.98
same,normalized growth,"locus YDL134C, strain PPH21, active compounds read low",0.941
same,normalized growth,"locus YDL185W, strain tfp1, active compounds read low",0.995
same,normalized growth,"locus YDL192W, strain arf1, active compounds read low",0.922
same,normalized growth,"locus YDR001C, strain nth1, active compounds read low",0.969
same,normalized growth,"locus YDR069C, strain doa4, active compounds read low",0.967
same,normalized growth,"locus YDR101C, strain arx1, active compounds read low",1
same,normalized growth,"locus YDR137W, strain rgp1, active compounds read low",0.87
same,normalized growth,"locus YDR159W, strain sac3, active compounds read low",0.902
same,normalized growth,"locus YDR162C, strain NBP2, active compounds read low",0.734 (active)
same,normalized growth,"locus YDR195W, strain ref2",1.03
same,normalized growth,"locus YDR297W, strain sur2, active compounds read low",0.944
same,normalized growth,"locus YDR318W, strain mcm21, active compounds read low",0.975
same,normalized growth,"locus YDR334W, strain swr1, active compounds read low",0.939
same,normalized growth,"locus YDR335W, strain msn5, active compounds read low",0.939
same,normalized growth,"locus YDR388W, active compounds read low",0.984
same,normalized growth,"locus YDR392W, strain spt3, active compounds read low",0.617 (active)
same,normalized growth,"locus YDR502C, strain sam2, active compounds read low",0.96
same,normalized growth,"locus YEL003W, strain gim4, active compounds read low",0.969
same,normalized growth,"locus YEL037C, strain rad23, active compounds read low",0.957
same,normalized growth,"locus YEL061C, strain CIN8 (second series), active compounds read low",0.961
same,normalized growth,"locus YEL061C, strain CIN8, active compounds read low",0.986
same,normalized growth,"locus YER015W, strain faa2, active compounds read low",0.977
same,normalized growth,"locus YER016W, strain bim1, active compounds read low",0.96
same,normalized growth,"locus YER110C, active compounds read low",1.03
same,normalized growth,"locus YER111C, strain swi4, active compounds read low",0.979
same,normalized growth,"locus YER155C, strain BEM2 (second series), active compounds read low",0.97
same,normalized growth,"locus YER155C, strain BEM2, active compounds read low",1.01
same,normalized growth,"locus YER167W, strain BCK2, active compounds read low",0.937
same,normalized growth,"locus YFR010W, strain ubp6, active compounds read low",0.952
same,normalized growth,"locus YGL078C, strain dbp3, active compounds read low",0.991
same,normalized growth,"locus YGL086W, strain mad1, active compounds read low",0.962
same,normalized growth,"locus YGL167C, strain pmr1, active compounds read low",0.95
same,normalized growth,"locus YGL173C, strain kem1, active compounds read low",0.966
same,normalized growth,"locus YGL227W, strain vid30, active compounds read low",0.969
same,normalized growth,"locus YGL240W, strain doc1, active compounds read low",0.93
same,normalized growth,"locus YGL248W, strain PDE1, active compounds read low",0.983
same,normalized growth,"locus YGL253W, strain hxk2, active compounds read low",0.952
same,normalized growth,"locus YGR135W, strain pre9, active compounds read low",0.964
same,normalized growth,"locus YGR229C, strain SMI1, active compounds read low",0.462 (active)
same,normalized growth,"locus YGR252W, strain gcn5, active compounds read low",0.927
same,normalized growth,"locus YHR013C, strain ard1, active compounds read low",0.946
same,normalized growth,"locus YHR027C, strain rpn1, active compounds read low",0.957
same,normalized growth,"locus YHR030C, strain SLT2, active compounds read low",0.992 and 0.949
same,normalized growth,"locus YHR079C, strain IRE1 (second series), active compounds read low",1.03
same,normalized growth,"locus YHR079C, strain IRE1, active compounds read low",0.94
same,normalized growth,"locus YHR094C, strain hxt1, active compounds read low",1.03
same,normalized growth,"locus YHR129C, strain ARP1, active compounds read low",0.973
same,normalized growth,"locus YHR142W, strain chs7, active compounds read low",0.849 (active)
same,normalized growth,"locus YHR200W, strain rpn10, active compounds read low",0.993
same,normalized growth,"locus YIL066C, strain RNR3, active compounds read low",0.892
same,normalized growth,"locus YIL073C, strain SPO22, active compounds read low",0.976
same,normalized growth,"locus YIL125W, strain kgd1, active compounds read low",1.01
same,normalized growth,"locus YIR030C, strain dcg1, active compounds read low",1.02
same,normalized growth,"locus YJL092W, strain hpr5, active compounds read low",0.979
same,normalized growth,"locus YJL095W, strain BCK1 (second series), active compounds read low",0.955
same,normalized growth,"locus YJL095W, strain BCK1, active compounds read low",0.84 and 0.969
same,normalized growth,"locus YJL115W, strain asf1, active compounds read low",0.956
same,normalized growth,"locus YJL129C, strain trk1, active compounds read low",0.9
same,normalized growth,"locus YJL134W, strain LCB3, active compounds read low",1
same,normalized growth,"locus YJL154C, strain vps35, active compounds read low",0.967
same,normalized growth,"locus YJL164C, strain tpk1, active compounds read low",0.926
same,normalized growth,"locus YJL166W, strain qcr8, active compounds read low",0.94
same,normalized growth,"locus YJL168C, strain set2, active compounds read low",0.997
same,normalized growth,"locus YJL187C, strain SWE1 (second series), active compounds read low",0.966
same,normalized growth,"locus YJR043C, strain POL32, active compounds read low",0.853 (active)
same,normalized growth,"locus YJR066W, strain TOR1, active compounds read low",0.878
same,normalized growth,"locus YKL009W, strain mrt4, active compounds read low",1.01
same,normalized growth,"locus YKL068W, active compounds read low",1
same,normalized growth,"locus YKL085W, strain MDH1 (second series), active compounds read low",1.01
same,normalized growth,"locus YKL085W, strain MDH1, active compounds read low",1.01
same,normalized growth,"locus YKL160W, strain elf1, active compounds read low",0.956
same,normalized growth,"locus YKL190W, strain CNB1, active compounds read low",0.957
same,normalized growth,"locus YKR001C, strain vps1, active compounds read low",0.937
same,normalized growth,"locus YKR026C, strain gcn3, active compounds read low",0.97
same,normalized growth,"locus YKR091W, strain srl3, active compounds read low",0.967
same,normalized growth,"locus YLL001W, strain dnm1, active compounds read low",0.959
same,normalized growth,"locus YLL026W, active compounds read low",0.975
same,normalized growth,"locus YLL041C, strain sdh2, active compounds read low",0.964
same,normalized growth,"locus YLR027C, strain aat2, active compounds read low",0.984
same,normalized growth,"locus YLR039C, strain RIC1, active compounds read low",0.928
same,normalized growth,"locus YLR058C, strain SHM2, active compounds read low",0.985
same,normalized growth,"locus YLR102C, strain apc9, active compounds read low",1.01
same,normalized growth,"locus YLR113W, strain HOG1, active compounds read low",1.04
same,normalized growth,"locus YLR221C, strain rsa3, active compounds read low",0.958
same,normalized growth,"locus YLR258W, strain gsy2, active compounds read low",0.937
same,normalized growth,"locus YLR262C, strain YPT6 (second series), active compounds read low",0.855 (active)
same,normalized growth,"locus YLR262C, strain YPT6, active compounds read low",0.865
same,normalized growth,"locus YLR268W, strain sec22, active compounds read low",1
same,normalized growth,"locus YLR320W, strain mms22, active compounds read low",0.932
same,normalized growth,"locus YLR330W, strain CHS5, active compounds read low",0.987
same,normalized growth,"locus YLR342W, strain FKS1 (second series), active compounds read low",0.751 (active)
same,normalized growth,"locus YLR342W, strain FKS1, active compounds read low",0.971
same,normalized growth,"locus YLR357W, strain rsc2, active compounds read low",0.922
same,normalized growth,"locus YLR370C, strain arc18, active compounds read low",0.958
same,normalized growth,"locus YLR371W, strain rom2, active compounds read low",1.03
same,normalized growth,"locus YLR384C, strain iki3, active compounds read low",0.983
same,normalized growth,"locus YLR418C, strain cdc73, active compounds read low",0.83 (active)
same,normalized growth,"locus YML016C, strain PPZ1, active compounds read low",1.01
same,normalized growth,"locus YML032C, strain rad52, active compounds read low",0.959
same,normalized growth,"locus YML120C, strain ndi1, active compounds read low",0.957
same,normalized growth,"locus YML124C, strain tub3, active compounds read low",1.02
same,normalized growth,"locus YMR058W, strain fet3, active compounds read low",0.95
same,normalized growth,"locus YMR078C, strain ctf18, active compounds read low",1.01
same,normalized growth,"locus YMR125W, strain sto1, active compounds read low",0.986
same,normalized growth,"locus YMR129W, active compounds read low",0.974
same,normalized growth,"locus YMR205C, strain PFK2, active compounds read low",0.879
same,normalized growth,"locus YMR223W, strain ubp8, active compounds read low",0.949
same,normalized growth,"locus YMR231W, strain pep5, active compounds read low",0.954
same,normalized growth,"locus YMR307W, strain GAS1, active compounds read low",0.545 (active)
same,normalized growth,"locus YNL067W, strain RPL9B, active compounds read low",0.996
same,normalized growth,"locus YNL071W, strain lat1, active compounds read low",0.932
same,normalized growth,"locus YNL183C, strain NPR1, active compounds read low",0.931
same,normalized growth,"locus YNL209W, strain ssb2, active compounds read low",0.991
same,normalized growth,"locus YNL233W, strain BNI4, active compounds read low",0.916
same,normalized growth,"locus YNL248C, strain rpa49, active compounds read low",0.954
same,normalized growth,"locus YNL250W, strain rad50, active compounds read low",1.02
same,normalized growth,"locus YNL271C, strain bni1, active compounds read low",1
same,normalized growth,"locus YNL298W, strain CLA4, active compounds read low",1.01
same,normalized growth,"locus YNL307C, strain MCK1, active compounds read low",0.978
same,normalized growth,"locus YNL322C, strain KRE1 (second series), active compounds read low",0.976
same,normalized growth,"locus YNR049C, strain mso1, active compounds read low",0.955
same,normalized growth,"locus YNR052C, strain pop2, active compounds read low",0.967
same,normalized growth,"locus YOL012C, strain htz1",1.87
same,normalized growth,"locus YOL147C, strain pex11, active compounds read low",1
same,normalized growth,"locus YOR001W, strain rrp6, active compounds read low",0.945
same,normalized growth,"locus YOR061W, strain CKA2, active compounds read low",0.99
same,normalized growth,"locus YOR069W, strain VPS5, active compounds read low",1.01
same,normalized growth,"locus YOR070C, strain gyp1, active compounds read low",0.98
same,normalized growth,"locus YOR080W, strain dia2, active compounds read low",0.965
same,normalized growth,"locus YOR083W, strain WHI5, active compounds read low",0.932
same,normalized growth,"locus YOR106W, strain vam3, active compounds read low",0.877
same,normalized growth,"locus YOR136W, strain idh2, active compounds read low",0.997
same,normalized growth,"locus YOR144C, strain elg1, active compounds read low",1.02
same,normalized growth,"locus YOR184W, strain ser1, active compounds read low",0.874
same,normalized growth,"locus YOR231W, strain MKK1, active compounds read low",0.972
same,normalized growth,"locus YOR265W, strain rbl2, active compounds read low",0.962
same,normalized growth,"locus YOR270C, strain vph1, active compounds read low",0.715 (active)
same,normalized growth,"locus YOR290C, strain snf2, active compounds read low",0.92
same,normalized growth,"locus YOR316C, strain cot1, active compounds read low",1
same,normalized growth,"locus YPL051W, strain arl3, active compounds read low",0.925
same,normalized growth,"locus YPL078C, strain atp4, active compounds read low",0.964
same,normalized growth,"locus YPL106C, strain sse1, active compounds read low",0.903
same,normalized growth,"locus YPL240C, strain hsp82, active compounds read low",0.96
same,normalized growth,"locus YPL256C, strain CLN2, active compounds read low",0.954
same,normalized growth,"locus YPR119W, strain clb2, active compounds read low",1
same,normalized growth,"locus YPR141C, strain kar3, active compounds read low",0.995
same,normalized growth,"locus YPR163C, strain tif3, active compounds read low",1.02
same,normalized growth,"locus YPR167C, strain met16, active compounds read low",0.982
same,normalized growth,"strain wtn01, active compounds read low",1
